PLCg1 inh: blocks human PLC-gamma1 enzyme activity | P19174 | purified PLC-gamma1, fluorogenic substrate, fluorescence | inhibition, % at 12.2 µM | actives 0.84% (n = 370,000); in the data active means inhibition above about 9.5%
DAGLB inhibitor: blocks human DAGLB lipase activity; HEK293T DAGLB membrane lysate, EnzChek fluorogenic substrate; inhibition, % at 5.17 µM; actives 0.059% (n = 340,000); in the data active means inhibition above about 34%
sPLA2-III inh: Inhibits HGIII-sPLA2 liposome hydrolysis, primary screen. Q9NZ20. actives 0.56% (n = 370,000). inhibition, % at 12.2 µM. QFRET BODIPY PC-A2 liposome hydrolysis, fluorescence;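 active means inhibition above mean plus 3 SD of compounds lying within the high and low control bounds, cut at about 19% in these data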
Target sequence (Q9NZ20 whole entry, looked up): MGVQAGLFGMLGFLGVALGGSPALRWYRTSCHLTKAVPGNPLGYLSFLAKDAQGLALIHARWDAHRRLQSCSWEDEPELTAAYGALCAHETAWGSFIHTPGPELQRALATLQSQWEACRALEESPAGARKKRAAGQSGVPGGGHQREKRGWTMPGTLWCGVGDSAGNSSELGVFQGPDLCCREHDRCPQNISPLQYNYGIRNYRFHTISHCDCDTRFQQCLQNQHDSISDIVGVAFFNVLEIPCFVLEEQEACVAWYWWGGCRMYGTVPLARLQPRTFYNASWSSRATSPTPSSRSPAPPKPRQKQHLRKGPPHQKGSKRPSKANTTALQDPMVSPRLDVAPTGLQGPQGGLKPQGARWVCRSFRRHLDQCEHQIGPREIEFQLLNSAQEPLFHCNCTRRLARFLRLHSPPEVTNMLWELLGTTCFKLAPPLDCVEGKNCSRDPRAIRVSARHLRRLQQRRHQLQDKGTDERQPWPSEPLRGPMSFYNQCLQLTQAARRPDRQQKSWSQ
PLC-beta3 inh: inhibitors of human phospholipase C beta3; inhibition, % at 12.2 µM; Purified PLC-beta3, fluorogenic substrate, fluorescence; actives 0.18% (n = 370,000); Q01970; AID 720704
PLCgamma1 ctr: inhibits human PLC-gamma1 in PLC-beta3 counter-screen; shares compounds with PLCg1 inh; purified PLC-gamma1, fluorogenic substrate, fluorescence; inhibition, % at 12.3 µM; actives 3.1% (n = 3,300); in the data active means inhibition above about 9.5%
PLCb3 confirm: confirmation of human PLC-beta3 inhibitors; shares compounds with PLCg1 inh; purified PLC-beta3, fluorogenic substrate fluorescence; inhibition, % at 12.3 µM; actives 1% (n = 3,300)
Numbers stand for hits; 0 = inactive; - = not tested or not shown. Only some compounds are listed: those with a hit (about 1.5% of all), similar ones and a draw of the others. Unless noted, no stated cut-off is given here; in the data, active means inhibition above about 11%; inactive means the rest.

SMILES	PLCg1 inh	DAGLB inhibitor	sPLA2-III inh	PLC-beta3 inh	PLCgamma1 ctr	PLCb3 confirm
COc1ccc(C(=O)N2CCC(C(=O)Nc3ccc4c(c3)OCCO4)CC2)cc1	0	0	0	12.0	0	0
O=C(O)C(Cc1ccccc1)n1cnnn1 (stereo not drawn)	10.1	0	0	0	0	0
Cc1ccc(C)n1NC(=O)c1cccs1	0	0	0	0	-	-
CN1CC(=O)N2[C@@H](C[C@]3(c4c[nH]c5ccccc45)c4ccccc4N(S(=O)(=O)c4ccccc4)[C@H]23)C1=O	0	-	0	0	-	-
COc1cc(Cl)ccc1NC(=S)N(CCN1CCOCC1)C1CCN(C(C)=O)CC1	11	0	0	0	0	0
CCOc1ccc(S(=O)(=O)N2CCC(C(=O)NCc3cccnc3)CC2)cc1	12.4	0	0	0	0	0
C=CCN1[C@H](CO)[C@H](c2ccc(C#CC3(O)CCCC3)cc2)[C@@H]1C#N	0	-	0	0	-	-
O=C(OCCN1CCCC12CCC(c1ccccc1)CC2)c1ccccc1 (stereo not drawn)	0	-	0	0	-	-
CC(C)CN1C(=O)C[C@@]2(C(=O)N(C)c3ccc(NS(=O)(=O)c4ccc(F)cc4)cc32)C1c1ccccc1 (stereo partly drawn)	0	-	0	0	-	-
COC1=C[C@H](C(=O)NC2CCN(Cc3ccccc3)CC2)[C@@]2(C)Cc3ccccc3[C@H]2CC1=O	0	-	0	0	-	-
CN(Cc1ccccc1)C(=O)c1cccc(NC(=O)Cc2ccc(NC(=O)C3CCCN(C(=O)c4ccccc4)C3)cc2)c1 (stereo not drawn)	12.5	0	0	0	0	0
Nc1nnnn1/N=C/C=C/c1ccccc1	0	0	0	0	-	-
CCOC(=O)C1=C(CC)Nc2ccccc2N=C1NC(=O)Cn1cnc2ccccc2c1=O	9.5	0	0	0	0	0
Cc1cccc(NC(=O)CN(C)S(=O)(=O)c2ccc(Br)cc2)n1	10.2	0	0	0	0	0
CC(C)CC(=O)Nc1cccc(NC(=O)CC(C)C)n1	10.0	0	0	0	0	0
C(=C\c1ccccc1)/C=N/n1cnnc1	10	0	0	0	0	0
O=C(CSc1nc2ccccc2[nH]1)NCCc1ccc(Cl)cc1	11.1	0	0	0	0	0
NC(=O)c1ccc(Cl)c2ccccc12	0	0	0	0	-	-
Cc1cccc(C(=O)O/N=C(\N)c2ccc(Cl)cc2)c1	0	0	0	0	-	-
CC(C)OC(=O)c1ccccc1C(=O)c1ccc(N)c([N+](=O)[O-])c1	9.8	0	0	0	0	0
O=C(CN1C(=O)/C(=C/c2ccco2)SC1=S)Nc1ccc(O)c(C(=O)O)c1	46.5	0	0	0	36.5	0
O=C(O)c1cccc(-c2ccc(/C=c3/sc4nc5ccccc5n4c3=O)o2)c1	18.1	0	0	0	0	0
CCC1S/C(=N/N=C/c2ccco2)N(c2ccc(F)cc2)C1=O (stereo not drawn)	0	0	0	0	-	-
O=S1(=O)CCOCC(CO)N1Cc1cccc(Br)c1 (stereo not drawn)	0	-	0	0	-	-
COc1ccccc1CNC(=O)CSc1n[nH]c(N)n1	0	0	0	0	-	-
SMILES	PLCg1 inh	DAGLB inhibitor	sPLA2-III inh	PLC-beta3 inh	PLCgamma1 ctr	PLCb3 confirm
COc1cccc(C(=O)NCCN2C(=O)C3C4C=CC(C4)C3C2=O)c1 (stereo not drawn)	0	-	0	0	-	-
CC1(C(=O)Nc2ccc(F)cc2F)CCN1C(=O)Cc1ccccc1 (stereo not drawn)	10.8	-	0	0	0	0
CN(C)c1ccc(/C=N/NC(=O)c2nonc2N)cc1[N+](=O)[O-]	9.8	0	0	0	0	0
O=C(CN1C(=O)C2(OCCCO2)c2ccccc21)NCc1ccc(F)cc1	0	-	0	0	-	-
CCOC(=O)c1c(C)c(C(=O)Nc2ccc(F)cc2)c(C)n1C	13	0	0	0	0	0
CCN1/C(=C/c2ccc3ccccc3[n+]2CCCS(=O)(=O)[O-])C=Cc2cc(C)ccc21	0	0	0	0	-	-
COc1cc(NC(=O)Nc2cccc3cccnc23)cc(OC)c1OC	15	0	0	0	0	0
COc1cccc(NC(=O)Nc2ccncc2)c1	0	0	0	11	0	0
CC(C)N(C(N)=NC(=O)OCc1ccccc1)C(C)C	0	-	0	0	-	-
CS(=O)(=O)N1CCN(C(=O)c2ccc(F)cc2)CC1	12	0	0	0	0	0
CCOC(=O)[C@]12CCCCC/C=C\1N(Cc1ccc(OC)cc1)C(=O)[C@H]2CC(=O)NCc1cccc2ccccc12	0	-	0	0	-	-
COc1ccc(NS(=O)(=O)c2ccc(S(=O)(=O)N3CCCC3)cc2)cc1Cl	15	0	0	0	0	0
CO[C@H]([C@H](C)/C=C/N(C)C=O)[C@@H](C)C(O)CC[C@H](C)[C@H](O)[C@H](C)[C@H]1OC(=O)/C=C/C(C)=C/C[C@H](O)C[C@@H]2C=CC[C@@H](C[C@H](OC)[C@@]3(CO3)[C@@H](OC)C[C@@H](OC)[C@@H]1C)O2 (stereo partly drawn)	0	-	0	0	-	-
O/N=C(/c1ccccc1)c1cc2cc(Br)cc(Br)c2o1	11.8	0	0	0	0	0
N#CCc1ccc(NC(=O)c2ccc(CN3CCc4ccccc4C3)cc2)cc1	0	0	0	0	-	-
O=C1C=C(Nc2ccc(O)cc2)C(=O)c2ccccc21	0	0	0	0	-	-
COc1ccc(Nc2nc(-c3cccs3)cs2)cc1	0	-	0	0	-	-
O=C(NC(=S)NC1CCCc2ccccc21)c1ccco1 (stereo not drawn)	0	0	0	0	-	-
CCOC(=O)CC[C@@]1(C(=O)OCC)C[C@@H](CC(=O)N2CCSCC2)C(=O)N2CCCC=C21	0	-	0	0	-	-
Clc1ccc2nc(N3CCCCC3)sc2c1	0	0	0	0	-	-
COc1cccc(-c2nnc(SCc3cc(C)ccc3C)n2Cc2ccco2)c1	0	-	0	0	-	-
COC[C@@H]1CCCN1c1ccc2c(c1)O[C@H](COCc1ccccc1)CN([C@@H](C)c1ccccc1)S2(=O)=O	0	-	0	0	-	-
CC(=O)Nc1ccc(C2=NN(Cc3nnc(-c4ccccc4)o3)C(=O)SC2)cc1	11	0	0	0	0	0
COc1ccc(S(=O)(=O)N(CCc2ccccc2)CC(=O)NC(C)C)cc1	11	0	0	0	0	0
COc1ccc(CN2C(=O)N3Cc4ccccc4C3CS2(=O)=O)cc1 (stereo not drawn)	0	-	0	0	-	-
COc1ccc(CNC2CCC23CCC(C)CC3)cc1 (stereo not drawn)	0	-	0	0	-	-
COC(=O)C(NC(=O)CCc1c(C)nc2ncnn2c1C)C(C)C (stereo not drawn)	9.7	0	0	0	0	0
COCC(C)n1c(SCc2nc(N)nc(Nc3ccccc3C)n2)nc2ccccc2c1=O (stereo not drawn)	11.4	0	0	0	0	0

Screening results (PubChem)
